A selection: hits, their analogues and other compounds. The true share with any hit is near 7.5%.
ELG1 genotox = inducers of genotoxicity in HEK293T ELG1-luciferase cells | HEK293T ELG1-luciferase reporter, luminescence, 16 h | Potency, µM (titrated, usually from 46 µM), inactives show at the top dose activity change, positive = activation, actives largely listed as activators | 1.3% of 330,000 active | AID 504466; note: % of control where 0% means no effect; nearly all actives have a fitted effect of over 60% in size
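Cells (2,000/well) expressing the ELG1-luciferase fusion are dosed by pin tool and kept 16 hr at 37 °C, 5% CO2. Signal comes from ONE-Glo luciferase reagent after 30 min at room temperature.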
SMN2 splice up = increases expression of the SMN2 splice variant; 2.8% of 210,000 active; Potency, µM (titrated, usually from 46.1 µM), for the others: top-dose activity change, positive = activation, usual class: activators; AID 1458; HEK293 SMN2-luciferase splicing reporter, luminescence, 30-36 h; note: % of control where 0% means no effect; nearly all actives have a fitted effect of over 55% in size
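qHTS luciferase splicing reporter: luminescence rises when SMN2 exon 7 is included in transfected HEK293 cells. Compound exposure lasted 30-36 h at 37C, with 4.5 mM final sodium butyrate as control, followed by a ONE-Glo read.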
KinaseGlo FLuc = counter-screen: inhibitors of Kinase-Glo firefly luciferase; Q27757; Kinase-Glo luciferase, ATP luminescence, 8 min; Potency, µM (highest dose often 38.3 µM), without a hit: at the top dose activity change, negative = inhibition, usual class: inhibitors; 0.28% of 200,000 active; AID 1379; note: % is set by controls: 0 for no effect and ±100 for the full control effect; nearly all actives have a fitted effect of over 60% in size
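Compound is pinned into ATP-containing buffer (10 uM ATP, imidazole pH 7.2, 7 mM MgCl2). Kinase-Glo luciferase reagent is then added. Light output is recorded following an 8-min room-temperature incubation.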
FLuc modulator = counter-screen for miR-21 project: firefly luciferase inhibitors or activators; purified FLuc, Km substrates, luminescence inhibition; P08659; 6.9% of 360,000 active; Potency, µM (top dose mostly 57.5 µM), inactives show top-dose activity change, negative = inhibition, actives largely listed as inhibitors; AID 588342;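 note: plate controls were vehicle for no effect and reference inhibitor for full effect; nearly all actives have a fitted effect of over 55% in size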
Target sequence (P08659 whole entry, looked up): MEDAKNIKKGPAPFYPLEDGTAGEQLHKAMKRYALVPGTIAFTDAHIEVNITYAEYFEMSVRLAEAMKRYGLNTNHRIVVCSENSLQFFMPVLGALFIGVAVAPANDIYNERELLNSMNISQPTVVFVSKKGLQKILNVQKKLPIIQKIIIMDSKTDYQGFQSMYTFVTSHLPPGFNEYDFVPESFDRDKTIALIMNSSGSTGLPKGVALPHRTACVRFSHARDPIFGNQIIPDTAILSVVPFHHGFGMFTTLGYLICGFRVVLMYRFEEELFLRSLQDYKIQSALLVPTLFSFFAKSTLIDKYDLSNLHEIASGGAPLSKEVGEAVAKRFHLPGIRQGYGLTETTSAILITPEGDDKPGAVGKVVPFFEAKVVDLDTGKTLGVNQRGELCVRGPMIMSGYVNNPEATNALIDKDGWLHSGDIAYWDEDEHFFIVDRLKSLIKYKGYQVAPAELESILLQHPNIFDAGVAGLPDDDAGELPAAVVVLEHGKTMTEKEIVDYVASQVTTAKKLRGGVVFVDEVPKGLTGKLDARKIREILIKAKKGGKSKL
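Biochemical qHTS of compounds, final roughly 60 µM downward over six points, against 10 nM purified firefly luciferase using Km concentrations of substrates (10 uM D-luciferin, 10 uM ATP) in Tris acetate pH 7.5 buffer; luminescence output.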
NPC1 prom act = NPC1 promoter activation; Potency, µM (titrated, usually from 9.22 µM), without a hit: top-dose activation, actives largely listed as activators; 2.4% of 320,000 active; Huh7 NPC1 promoter luciferase reporter, 24 h; note: % of control where 0% means no effect; nearly all actives have a fitted effect of over 60% in size
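Luminescence from an NPC1 promoter-driven luciferase reporter in stably transfected Huh7 cells was measured after 24 h compound treatment at 37 °C, followed by 10 min ambient incubation with luciferase detection reagent.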
Rab9 prom act = Rab9 promoter activation. 2.8% of 320,000 active. Huh7 Rab9 promoter-luciferase reporter, luminescence, 24 h. Potency, µM (series often up to 9.22 µM), for the others: top-dose activation, negative = inhibition, actives largely listed as activators; note: % of control where 0% means no effect; nearly all actives have a fitted effect of over 60% in size
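Measured in stably transfected Huh7 cells bearing a Rab9 promoter–luciferase construct: 24 h compound treatment at 37 °C, followed by luminescence detection.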
Active calls of the source: *; ? = inconclusive; . = no result given; [ ] = remark or other dose. Calls come from the whole dose curve; as a rule, active = well fitted curve in the direction sought with a large enough effect; inconclusive = small, poorly fitted or top-dose-only effect, or another doubt; inactive = no such curve, though single readings can be large; an effect the other way counts as inactive or inconclusive. Potency is the fitted concentration of half-maximal effect.

SMILES	ELG1 genotox	SMN2 splice up	KinaseGlo FLuc	FLuc modulator	NPC1 prom act	Rab9 prom act
O=C(Oc1ccccc1)N1CCCC1	-0.1%	.	.	-0.8%	6.9%	1.8%
O=[N+]([O-])c1ccc(-c2nc(-c3ccncc3)no2)cc1	11.7%	.	.	?	?	?
CNC(=O)c1c(NC(=O)c2ccc(S(=O)(=O)N3CCCCC3C)cc2)sc2c1CCC2 (stereo unspecified)	.	.	.	-4.5%	.	.
CC(C)C[C@@H]1NC(=O)[C@H](Cc2ccc(O)cc2)NC(=O)[C@H](CCC(N)=O)NC(=O)c2cc([N+](=O)[O-])cc(I)c2NCC[C@@H](C(N)=O)NC1=O	0.7%	17.8µM*	2.9%	-0.3%	-4.4%	1.9%
CCc1ccc(N2C(=O)CS(=O)(=O)C23C(=O)N(Cc2ccccc2)c2ccccc23)cc1 (stereo unspecified)	.	.	.	-8.5%	.	.
CCOc1ccc(C2=Nc3ccccc3C(c3ccc(N4CCOCC4)cc3)=NN2)cc1	9.5%	?	-6.4%	?	?	2.82µM*
COc1cc(NC(=O)CCn2nc(C)c(S(=O)(=O)N3CCCCC3)c2C)cc(OC)c1OC	.	.	.	-0.9%	.	.
Cc1ccc(-c2cc(C(=O)N(C)Cc3cnn(C)c3C)c3cc(Br)ccc3n2)cc1	-11.8%	-19.8%	1.3%	10.7µM*	1.7%	17.0%
Cc1ccc(N(C)C(CNS(=O)(=O)c2ccccc2)c2ccccc2)cc1 (stereo unspecified)	.	-8.3%	.	2.1%	.	.
CC1=NN(c2ccc(Cl)cc2)C(=O)C1	-5.4%	-6.5%	6.7%	-2.4%	0.3%	7.6%
Cc1c([N+](=O)[O-])cc(C(=O)Nc2ccc3ncccc3c2)cc1[N+](=O)[O-]	0.6%	.	.	-1.4%	-0.8%	7.7%
O=C(Nc1nc(-c2cccs2)c(C(=O)C(F)(F)F)s1)c1ccco1	-9.6%	-5.0%	3.3%	?	-0.8%	-13.1%
COc1ccc(NC(=S)Nc2ccccc2OC)c(OC)c1	2.1%	-7.3%	-1.4%	-12.3%	-6.2%	2.0%
CCOc1ccccc1NC(=O)CSc1nnc2[nH]c(=O)cc(-c3ccccc3)n12	.	.	.	6.01µM*	.	.
O=C(O)/C=C/C(=O)Nc1ccc(-n2nccc2C(F)(F)F)cc1	1.2%	.	.	16.9µM*	-1.4%	9.3%
CCCSc1ncc(Cl)c(C(=O)Nc2sc3c(c2C(=O)NCC)CCCC3)n1	.	0.7%	.	-3.5%	.	.
CCOC(=O)c1cc(-c2ccc(C)cc2)n(CC(=O)Nc2ccccc2F)c1C	.	4.7%	.	-1.6%	.	.
CCC(=O)Nc1cccc(C(=O)OCC(=O)c2ccccc2Cl)c1	?	26.5%	-1.1%	7.57µM*	3.16µM*	?
COc1cc(/C=C(\C#N)C(=O)NCC2CCCO2)ccc1OC(C)C (stereo unspecified)	-0.8%	-9.5%	1.8%	?	2.6%	-1.4%
COc1ccccc1C(=O)Nc1nnc(SCC(=O)NCC2CCCO2)s1 (stereo unspecified)	?	.	.	6.01µM*	1.41µM*	3.55µM*
CC(C)Oc1ccc(C2c3c(oc4ccccc4c3=O)C(=O)N2CCCN2CCOCC2)cc1 (stereo unspecified)	20.6µM*	.	0.8%	1.0%	4.0%	13.9%
COc1ccc(NC(=O)c2ccc(-c3ccc(OC)cc3)s2)cc1	9.3%	10µM*	-0.1%	-0.8%	-5.9%	3.3%
CCN(CC)C(=O)c1sc2c(c1C)c(=O)n(-c1ccc(Cl)c(Cl)c1)c(=O)n2Cc1cc(=O)n2ccccc2n1	.	.	.	3.2%	.	.
O=C(Nc1ccccc1)C1COc2ccccc2O1 (stereo unspecified)	15.5%	.	.	-14.8%	25.4%	9.9%
O=C(Nc1ccc(F)cc1F)c1cc(-c2ccco2)on1	?	-17.2%	3.6%	4.26µM*	-7.8%	7.0%
SMILES	ELG1 genotox	SMN2 splice up	KinaseGlo FLuc	FLuc modulator	NPC1 prom act	Rab9 prom act
O=C(CSc1nc2c(c(=O)[nH]1)CN(Cc1ccc3c(c1)OCO3)CC2)Nc1cccc(Cl)c1	.	.	.	-1.5%	.	.
O=C(Nc1ccc(NC(=O)c2ccco2)c(Cl)c1)c1ccc2c(c1)OCCO2	11.1%	.	.	0.477µM*	?	3.98µM*
Cn1nnc2c(N3CCCCC3)ncnc21	.	.	.	4.5%	.	.
Cc1ccc2nc(-c3ccc(NC(=O)COc4ccc(Cl)c(C)c4)cc3)sc2c1	.	14.1µM*	.	21.3µM*	.	.
Cc1cc(NC(=O)NC(=O)c2ccccc2)no1	14.6µM*	.	.	?	3.98µM*	2.51µM*
COc1ccc(OC)c(S(=O)(=O)NCc2cc(-c3ccccc3)no2)c1	0.2%	.	.	-4.8%	0.4%	1.3%
Cc1ccc(-n2nc3c(=O)n(CCCC(=O)N4CCC(C(N)=O)CC4)nc(C)c3c2C)cc1	-0.2%[9.26 µM]	.	.	-1.5%	-5.3%	-0.2%
Cc1nc2cc(NCc3ccccc3O)ccc2n1Cc1ccccc1	2.4%	.	3.6%	23.9µM*	7.7%	14.6%
COC(=O)c1sccc1NC(=O)Nc1cccc(OC)c1	4.9%	.	.	8.49µM*	-0.4%	2.4%
COc1ccc(NC(=O)CNC(=O)c2ccco2)cc1	?	.	.	-14.9%	24.7%	25.9%
CCN1CCN(S(=O)(=O)c2ccc(Cl)c(C(=O)NCCc3ccccc3)c2)CC1	16.4µM*	.	.	?	?	?
c1ccc(Cc2nnc3sc(-c4ccncc4)nn23)cc1	-5.8%	-4.0%	2.1%	-2.2%	0.8%	-3.6%
O=C(COc1ccccc1-c1nnc(-c2ccccc2)o1)Nc1ccc(Br)cc1F	.	.	.	4.78µM*	.	.
COCC(C)NC(=O)c1noc2c1CCc1cc(OC)ccc1-2 (stereo unspecified)	?	10µM*	-4.6%	13.5µM*	3.16µM*	2.51µM*
COC(=O)c1sccc1NC(=O)Nc1cc(C)cc(C)c1	?	.	.	7.57µM*	4.3%	-4.7%
CCCCCC(=O)Nc1ccc(C2C(=O)c3ccccc3C2=O)cc1	?	.	.	2.69µM*	2.82µM*	2.24µM*
CCOc1ccc(CNC(=O)c2cc3c(=O)n(Cc4cccs4)ccc3nc2C)cc1	.	.	.	-0.2%	.	.
Cc1cc(C)nc(CCNC(=O)c2cc(COc3ccccc3)on2)n1	17.5%	.	.	2.4%	20.0%	?
COc1ccc(C(=O)N/N=C/c2c[nH]c3ccccc23)cc1	3.4%	.	.	13.5µM*	?	25.9%
O=C(NCCc1ccccc1)c1ccc2c(=O)[nH]c3c(C(=O)NCC4CCCO4)sc(=S)n3c2c1 (stereo unspecified)	0.3%	.	.	?	3.0%	3.9%
COc1cc(C2Nc3cc(Cl)c(S(N)(=O)=O)cc3S(=O)(=O)N2)ccc1OCc1ccccc1 (stereo unspecified)	16.4µM*	8.5%	-4.6%	?	-1.8%	-3.7%
O=C(OCC(=O)c1c[nH]c2ccccc12)c1ccco1	16.4µM*	0.8%	-2.7%	9.53µM*	7.0%	7.8%
O=C(Cc1ccccc1[N+](=O)[O-])OCN1C(=O)c2ccccc2C1=O	5.3%	.	.	9.53µM*	-9.6%	10.2%
O=C(Nc1ccc(NC(=O)c2ccco2)cc1)c1ccco1	15.9%	.	.	0.8%	7.0%	5.5%
O=c1c(-c2nc3ccccc3s2)cccn1Cc1ccc(Cl)cc1	?	-20.0%	-7.7%	13.5µM*	22.2%	?
O=C(Nc1cccc(NC(=O)c2ccccc2Cl)c1)c1ccc([N+](=O)[O-])o1	-20.4%	.	.	21.3µM*	-15.6%	3.7%
C[C@]12C[C@H](O)C3[C@@H](CCC4=CC(=O)CC[C@@]43C)[C@@H]1CC[C@@H]2C(=O)CO (stereo partly specified)	.	-33.2%	-6.8%	.	.	.

Bioassay records as filed in PubChem BioAssay.
